Test results reported in PubChem BioAssay AID1159580 (chemical genetic matrix, 2015).
Hit rate of the full screen: of about 5,500 compounds, about 2,000 (36%) were called active. Another 18% or so got no clear call; they are omitted. No stated cut-off is given here; in the data, active means normalized growth mostly below about 0.91 (no sharp cut-off); inconclusive means no clear call, values can overlap the other calls; inactive means mostly above about 0.92. Some of the results follow.

Experiment: chemical genetic growth profiling, strain panel (AID 1159580);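 further: tested at 20 µM; growth read once vehicle control cultures reached saturation at 30 °C; 1 = growth at the plate median or of vehicle wells; lower values mean less growth of the strain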
Conditions: S. cerevisiae deletion strains, growth OD
[1] = locus YAR019C, strain CDC15, active compounds read low
[2] = locus YBL105C, strain PKC1, active compounds read low
[3] = locus YBR135W, strain CKS1, active compounds read low
[4] = locus YBR136W, strain MEC1, active compounds read low
[5] = locus YBR160W, strain CDC28, active compounds read low
[6] = locus YDL017W, strain CDC7, active compounds read low
[7] = locus YDL028C, strain MPS1, active compounds read low
[8] = locus YDL101C, strain DUN1, active compounds read low
[9] = locus YDL108W, strain KIN28, active compounds read low
[10] = locus YDL132W, strain cdc53, active compounds read low
[11] = locus YDL214C, strain PRR2, active compounds read low
[12] = locus YDR052C, strain DBF4, active compounds read low
[13] = locus YDR054C, strain cdc34, active compounds read low
[14] = locus YDR226W, strain ADK1, active compounds read low
[15] = locus YDR477W, strain SNF1, active compounds read low
[16] = locus YER123W, strain YCK3, active compounds read low
[17] = locus YER133W, strain GLC7, active compounds read low
[18] = locus YFL009W, strain cdc4, active compounds read low
[19] = locus YFL029C, strain CAK1, active compounds read low
[20] = locus YFR003C, strain YPI1, active compounds read low
[21] = locus YFR019W, strain FAB1, active compounds read low
[22] = locus YFR028C, strain CDC14, active compounds read low
[23] = locus YGR040W, strain KSS1, active compounds read low
[24] = locus YGR052W, strain FMP48, active compounds read low
[25] = locus YGR092W, strain DBF2, active compounds read low
[26] = locus YHR030C, strain SLT2, active compounds read low
[27] = locus YHR079C, strain IRE1, active compounds read low
[28] = locus YHR082C, strain KSP1, active compounds read low
[29] = locus YHR205W, strain SCH9, active compounds read low
[30] = locus YIL147C, strain SLN1, active compounds read low
[31] = locus YJL095W, strain BCK1, active compounds read low
[32] = locus YJL128C, strain PBS2, active compounds read low
[33] = locus YJL157C, strain FAR1, active compounds read low
[34] = locus YJR016C, strain ILV3, active compounds read low
[35] = locus YJR066W, strain TOR1 (second series), active compounds read low
[36] = locus YJR066W, strain TOR1, active compounds read low
[37] = locus YKL048C, strain ELM1, active compounds read low
[38] = locus YKL067W, strain YNK1, active compounds read low
[39] = locus YKL101W, strain HSL1, active compounds read low
[40] = locus YKL193C, strain SDS22, active compounds read low
[41] = locus YKL203C, strain TOR2, active compounds read low
[42] = locus YLR113W, strain HOG1, active compounds read low
[43] = locus YLR133W, strain CKI1, active compounds read low
[44] = locus YLR403W, strain SFP1, active compounds read low
[45] = locus YML070W, strain DAK1, active compounds read low
[46] = locus YMR001C, strain CDC5, active compounds read low
[47] = locus YMR205C, strain PFK2 (second series), active compounds read low
[48] = locus YMR277W, strain FCP1, active compounds read low
[49] = locus YNL006W, strain LST8, active compounds read low
[50] = locus YNL020C, strain ARK1, active compounds read low
[51] = locus YNL161W, strain CBK1, active compounds read low
[52] = locus YNL183C, strain NPR1, active compounds read low
[53] = locus YNL207W, strain RIO2, active compounds read low
[54] = locus YNL222W, strain SSU72, active compounds read low
[55] = locus YNL307C, strain MCK1 (second series), active compounds read low
[56] = locus YOL078W, strain AVO1, active compounds read low
[57] = locus YOL136C, strain PFK27, active compounds read low
[58] = locus YOR061W, strain CKA2, active compounds read low
[59] = locus YOR119C, strain RIO1, active compounds read low
[60] = locus YOR231W, strain MKK1, active compounds read low
[61] = locus YOR329C, strain SCD5, active compounds read low
[62] = locus YPL031C, strain PHO85, active compounds read low
[63] = locus YPL153C, strain RAD53, active compounds read low
[64] = locus YPL204W, strain HRR25, active compounds read low
[65] = locus YPL209C, strain IPL1, active compounds read low
[66] = locus YPL256C, strain CLN2, active compounds read low
[67] = locus YPR025C, strain CCL1, active compounds read low
[68] = locus YPR106W, strain ISR1, active compounds read low
[69] = locus YPR111W, strain DBF20, active compounds read low
[70] = strain NNK1, active compounds read low
[71] = strain TSCII, active compounds read low

Measured: normalized growth

Cc1c(C)c(C)c(C(=O)c2ccc(N=Cc3cc(Cl)cc(Cl)c3O)cc2)c(C)c1C
inactive: [1] 0.929 | [2] 0.934 | [3] 0.94 | [4] 0.925 | [5] 0.944 | [6] 0.926 | [7] 0.941 | [8] 0.949 | [9] 0.944 | [10] 0.926 | [13] 0.918 | [14] 0.923 | [18] 0.922 | [19] 0.932 | [20] 0.922 | [22] 0.941 | [24] 0.605 | [28] 0.631 | [30] 0.926 | [32] 0.927 | [34] 0.944 | [39] 0.735 | [40] 0.93 | [46] 0.938 | [48] 0.929 | [49] 0.938 | [51] 0.925 | [52] 0.655 | [53] 0.937 | [54] 0.94 | [56] 0.94 | [61] 0.921 | [65] 0.925 | [67] 0.937 | [68] 0.938 | [69] 0.941 | [70] 0.939 | [71] 0.925
active: [11] 0.681 | [12] 0.904 | [15] 0.573 | [16] 0.464 | [17] 0.527 | [21] 0.625 | [23] 0.63 | [25] 0.239 | [26] 0.262 | [27] 0.338 | [29] 0.509 | [31] 0.233 | [33] 0.503 | [35] 0.6 | [36] 0.458 | [37] 0.55 | [38] 0.663 | [41] 0.662 | [42] 0.585 | [43] 0.523 | [44] 0.459 | [45] 0.502 | [47] 0.645 | [50] 0.469 | [55] 0.503 | [57] 0.382 | [58] 0.493 | [59] 0.663 | [60] 0.446 | [62] 0.583 | [63] 0.504 | [64] 0.483 | [66] 0.403

CCOC(=O)c1ccc(Cl)c(N=Cc2cc(Cl)cc(Cl)c2O)c1
active: [11] 0.544 | [15] 0.533 | [16] 0.319 | [17] 0.567 | [21] 0.472 | [23] 0.591 | [24] 0.511 | [25] 0.197 | [26] 0.238 | [27] 0.238 | [28] 0.501 | [29] 0.468 | [31] 0.298 | [33] 0.401 | [36] 0.37 | [37] 0.636 | [38] 0.527 | [39] 0.608 | [41] 0.594 | [42] 0.377 | [43] 0.432 | [44] 0.364 | [45] 0.389 | [47] 0.507 | [50] 0.404 | [52] 0.413 | [55] 0.381 | [57] 0.322 | [58] 0.326 | [59] 0.569 | [60] 0.301 | [62] 0.528 | [63] 0.421 | [64] 0.421 | [66] 0.317
inactive: [1] 0.955 | [2] 0.967 | [3] 0.943 | [4] 0.956 | [5] 0.948 | [6] 0.95 | [7] 0.946 | [8] 0.974 | [9] 0.953 | [10] 0.951 | [12] 0.959 | [13] 0.957 | [14] 0.969 | [18] 0.949 | [19] 0.951 | [20] 0.946 | [22] 0.969 | [30] 0.946 | [32] 0.964 | [34] 0.956 | [35] 0.622 | [40] 0.95 | [46] 0.955 | [48] 0.954 | [49] 0.951 | [51] 0.951 | [53] 0.956 | [54] 0.951 | [56] 0.956 | [61] 0.958 | [65] 0.954 | [67] 0.947 | [68] 0.961 | [69] 0.958 | [70] 0.957 | [71] 0.957
